Test results from PubChem BioAssay (NCI).
Compounds without any hit were thinned out: in the full panel of roughly 83,000, 20% have a hit.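 Assay: single dose, 48 h. Readout: percent growth (0 = no net growth; negative = cell death). Active: <10.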 Unmarked numbers belong to inactive results. Activity calls are given as the source filed them.

Legend:
Assay in all cases: NCI-60 one-dose screen, 48 h (100 = growth as untreated, 0 = no growth, -100 = all killed)
Settings in all cases: 10 µM unless noted
EKVX NSCLC = system: EKVX NSCLC
SN12C renal = system: SN12C renal
UO-31 renal = system: UO-31 renal
TK-10 renal = system: TK-10 renal
ACHN renal = system: ACHN renal
CAKI-1 renal = system: CAKI-1 renal
A498 renal = system: A498 renal
CCRF-CEM leukemia = system: CCRF-CEM leukemia
MOLT-4 leukemia = system: MOLT-4 leukemia

Structure (SMILES)	growth (EKVX NSCLC)	growth (SN12C renal)	growth (UO-31 renal)	growth (TK-10 renal)	growth (ACHN renal)	growth (CAKI-1 renal)	growth (A498 renal)	growth (CCRF-CEM leukemia)	growth (MOLT-4 leukemia)
O=C1C=CC2(NN=C(c3ccccc3)N2c2cccc(Cl)c2)c2cccc(O)c21 (stereo not drawn)	76.2%	41.6%	33.3%	118%	45.6%	90.7%	89.1%	70.9%	67.6%
O=S1(=O)OC(c2cc(Cl)c(O)c(Br)c2)(c2cc(Cl)c(O)c(Br)c2)c2ccccc21	110%	90.6%	76.5%	93%	103%	107%	86.5%	–	92.4%
Nc1nc(N)c2nc(-c3cccc(O)c3)c(-c3cccc(O)c3)nc2n1	82.2%	51.4%	65.9%	80.9%	69.3%	67.7%	74.9%	66.3%	90.6%
Cn1ncc(Cl)c1-c1cc(C(=O)N[C@H](CN)Cc2ccc(F)c(F)c2)oc1Cl	6.1% (active)	16.5%	-19.8% (active)	-91% (active)	4.47% (active)	-34.2% (active)	-78.9% (active)	3.82% (active)	-4.62% (active)
c1cc(OCCN2CCCCC2)cc(-c2n[nH]c3ccc(-c4ncn[nH]4)cc23)c1	76.7%	68.2%	25.1%	74.5%	62.7%	26.6%	71%	–	27%
Cn1cc(-c2ncnc3ccc(-c4cnc(Cl)c(NS(C)(=O)=O)c4)cc23)c2ccccc21	11.7%	21.7%	-5.34% (active)	-1.34% (active)	13.3%	10.6%	-42.7% (active)	23.9%	7.73% (active)
CC(C)NC[C@@H](C(=O)N1CCN(c2ncnc3c2[C@H](C)C[C@H]3O)CC1)c1ccc(Cl)cc1	72%	64.4%	53.7%	32.2%	68.7%	45.1%	-21.7% (active)	22.5%	23.3%
C=CCCCOC1[C@H](OCc2ccccc2)C(OCc2ccccc2)C(OC)O[C@@H]1CNC(=O)c1cccc(I)c1 (stereo partly drawn)	36.3%	38.7%	35.4%	64.5%	32.9%	38.3%	71.2%	13.8%	20.4%
CCc1nc2cc(/C=C/C(=O)NO)ccc2c(=O)n1CCc1ccc(OC)cc1	40.8%	24.9%	20.6%	2.16% (active)	9.54% (active)	13.4%	-4.17% (active)	10.2%	5.41% (active)
CCNC(=O)C#Cc1ccc2c(C(=Nc3ccc(CN(C)C)cc3)c3ccccc3)c(O)[nH]c2c1	49%	36.5%	8.22% (active)	25.7%	35.6%	32.7%	-40.3% (active)	17.3%	10.9%
CNC(=O)c1ccc(Nc2ncc(C(F)(F)F)c(NCc3nccnc3N(C)S(C)(=O)=O)n2)cc1	-4.53% (active)	5.6% (active)	-6.92% (active)	-21.5% (active)	3.54% (active)	0.765% (active)	-42.2% (active)	4.49% (active)	-9.42% (active)
C/C(=C(/c1ccc(Cl)cc1)c1ccc(OCCN2CCCC2)cc1)c1ccccc1	55.2%	80.8%	63%	87.7%	82.9%	81.8%	77.6%	–	68.7%
Cc1cc(Nc2nc(N[C@@H](C)c3ncc(F)cn3)ncc2Cl)n[nH]1	99.6%	77.6%	51%	82.8%	63.4%	70.1%	-2.39% (active)	76.6%	62.3%
CO[C@@H](C)Cn1c(=O)n(C)c2cnc3ccc(-c4cncc(C(C)(C)O)c4)cc3c21	4.47% (active)	14.5%	-18.6% (active)	-49.6% (active)	3.66% (active)	-15.5% (active)	-55.5% (active)	10.4%	-8.71% (active)
Oc1ccc(C(c2ccc(O)cc2)C(Cl)(Cl)Cl)cc1	82.5%	84.8%	75.3%	105%	92.3%	105%	87.5%	76.5%	70.5%
COc1cc2ncnc3c2cc1OCCCCCN(C)Cc1ccc(Br)cc1N3	21.4%	32.5%	11.2%	3.42% (active)	8.64% (active)	19.3%	60.9%	51.8%	22.1%
COc1ccc(COc2cc3oc(=O)c4cc(C(C)O)ccc4c3cc2OC)cc1 (stereo not drawn)	68.9%	68.5%	64.5%	73.5%	48.4%	55.9%	84.6%	77.1%	54.5%
COc1cc2c(Oc3ccc4[nH]c(C)cc4c3F)ncnc2cc1OCCCN1CCCC1	95.4%	91.9%	45.3%	90.8%	68.2%	58.9%	2.51% (active)	106%	62.9%
Cc1ccccc1N1C(c2ccccc2)=NNC12C=CC(=O)C=C2Cl (stereo not drawn)	111%	96.3%	88.8%	109%	100%	105%	109%	–	94.7%
Cc1cnc(Nc2ccc(OCCN3CCCC3)cc2)nc1Nc1cccc(S(=O)(=O)NC(C)(C)C)c1	26.4%	12.6%	-96.3% (active)	-40% (active)	-40.8% (active)	-88.3% (active)	-95.3% (active)	1.67% (active)	1.26% (active)
CN(C)CCOC(=O)Nc1nc2ccc(Sc3ccccc3)cc2[nH]1	47.1%	40.5%	31.5%	49.4%	46.2%	33.9%	-3.9% (active)	–	41%
O=C(O)C1(Cc2cccc(Nc3nccs3)n2)CCC(Oc2cccc(Cl)c2F)CC1 (stereo not drawn)	90.9%	73.4%	73.5%	63.8%	68.4%	66.9%	72%	62.6%	67.4%
Cc1ccc(Nc2nccc(N(C)c3ccc4c(C)n(C)nc4c3)n2)cc1S(N)(=O)=O	25.7%	25.7%	-2.51% (active)	21.2%	25.8%	15.1%	-57% (active)	34%	5.93% (active)
Clc1ccc(Nc2nccc(Nc3ccc4[nH]ncc4c3)n2)cc1	66.7%	51.6%	17.4%	61.6%	47.4%	52.3%	39.1%	5.15% (active)	23%
C=C1CC[C@@H]2[C@](C)(COC(C)=O)[C@H](OC(C)=O)CC[C@@]2(C)[C@@H]1C/C=C1/C(=O)OC[C@H]1OC(C)=O	103%	33.4%	62.8%	16.9%	19.5%	81.5%	90.6%	-11.4% (active)	-6.05% (active)
CN[C@@H]1C[C@H]2O[C@@](C)([C@@H]1OC)n1c3ccccc3c3c4c(c5c6ccccc6n2c5c31)C(=O)N[C@H]4O	-4.21% (active)	-38.7% (active)	-64.4% (active)	-34% (active)	5.01% (active)	-59.7% (active)	-97.1% (active)	–	0.831% (active)
O=c1[nH]ccc2c(S(=O)(=O)N3CCCNCC3)cccc12	65.4%	69.2%	40.6%	26%	41.7%	55.5%	36.3%	89.1%	84.9%
O=C(O)c1ccc(Nc2ncc3c(n2)-c2ccc(Cl)cc2C(c2c(F)cccc2F)=NC3)cc1	80.1%	62.8%	41.8%	40.1%	49%	47.6%	25.3%	–	44.6%
COC[C@@H](C)n1c(C2CCOCC2)nc2c1C1C=C(OC)C(c3c(C)noc3C)=CC1N=C2 (stereo partly drawn)	56.9%	64.9%	13.2%	6.38% (active)	41.2%	41%	18.6%	–	59%
